Tau fibril ThT = qHTS for Inhibitors of Tau Fibril Formation, Thioflavin T Binding; Microtubule-associated protein tau (Homo sapiens), P10636; recombinant tau K18 P301L, heparin-induced fibrillization, ThT fluorescence; Potency, µM (series often up to 57.4 µM), inactives show at the highest dose activity, negative = inhibition, actives largely listed as inhibitors; 2.1% of 270,000 active; AID 1460, 2008; note: potency is the fitted concentration of half-maximal effect; nearly all actives have a fitted effect of over 55% in size
Target sequence (P10636 561-689 P618L limits assumed): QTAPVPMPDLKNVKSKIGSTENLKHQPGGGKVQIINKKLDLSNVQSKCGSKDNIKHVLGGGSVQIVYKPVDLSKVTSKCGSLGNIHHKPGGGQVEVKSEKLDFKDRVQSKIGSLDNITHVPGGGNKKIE
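Fibril formation assay: tau K18 P301L at 15 uM with trace Alexa 594 label, heparin inducer 20 uM, pH 7 sodium acetate buffer, 37 C for 6 hr; endpoint ThT signal.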
Tau FP inhib = qHTS for Inhibitors of Tau Fibril Formation, Fluorescence Polarization. Potency, µM (titrated, usually from 57.7 µM), for inactives: at the top dose activity, negative = inhibition, actives largely listed as inhibitors. K18 P301L tau heparin fibrillization, Alexa594 FP, 6 h. Microtubule-associated protein tau (Homo sapiens), P10636. 0.39% of 280,000 active; note: potency is the fitted concentration of half-maximal effect; nearly all actives have a fitted effect of over 55% in size
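K18 P301L tau (15 uM unlabeled/0.24 uM Alexa 594-labeled, final) + compound + heparin 20 uM final; 100 mM NaOAc pH 7; 6 hr 37 C; ThT 30 uM final added, 1 hr RT; FP ex 555/em 632 nm.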
Sfp inh = qHTS Assay for Inhibitors of Bacillus subtilis Sfp phosphopantetheinyl transferase (PPTase); 3.5% of 310,000 active; Biochemical Sfp PPTase activity, qHTS; Potency, µM, inactives show largest response in the series, negative = inhibition, most hits filed as inhibitors;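 note: the enzyme is Sfp with the accession as filed and its product quenches rhodamine fluorescence; potency is the fitted concentration of half-maximal effect; 0% = enzyme reaction without inhibitor and -100% = no enzyme wells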
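With Hepes-Na pH 7.6 buffer containing 10 mM MgCl2, Sfp (15 nM) modified BHQ-2-YbbR (12.5 uM) using rhodamine-CoA (5 uM). Two reads 30 minutes apart at 525/598 nm yielded each well's rate.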
Tau fluor cs = Counterscreen qHTS for Inhibitors of Tau Fibril Formation, Fluorescence Polarization; tau K18 P301L Alexa594 fluorescence, heparin fibrillization; Potency, µM (titrated, usually from 57.7 µM), without a hit: top-dose activity change, negative = decrease; 0.93% of 280,000 active; note: potency is the fitted concentration of half-maximal effect; nearly all actives have a fitted effect of over 55% in size
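Human tau K18 P301L (15 uM unlabeled, 0.24 uM Alexa 594-labeled) in 100 mM sodium acetate pH 7 with 20 uM heparin, 6 hr at 37 C. ThT 30 uM added, 1 hr ambient; Alexa 594 FP and total fluorescence read at 555/632 nm.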
Coupling enz = qHTS Assay for Inhibitors of Fructose-1,6-bisphosphate Aldolase from Giardia Lamblia: Coupling assay counterscreen; coupling enzyme system counterscreen, AmpLite Red fluorescence; activity change, negative = inhibition, % at 58.2 µM, hits read low; 0.67% of 290,000 active; in the data active = activity change below about -30%
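Fluorescence at 525 nm excitation and 598 nm emission measured inhibition of the coupled detection system without aldolase. Compounds (at 57.5 uM final) were preincubated 10 min at room temperature with coupling enzyme reagent before a 20 min substrate/AmpLite Red step.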
G9a block = qHTS Assay for Inhibitors of Histone Lysine Methyltransferase G9a; 8.8% of 350,000 active; AID 504332, 2011; Potency, µM (series often up to 102 µM), for inactives: top-dose activity, negative = inhibition, actives largely listed as inhibitors; G9a H3K9 monomethylation, AlphaScreen, 2 h; note: potency is the fitted concentration of half-maximal effect; nearly all actives have a fitted effect of over 75% in size
Target sequence (Q96KQ7 913-1193 limits assumed): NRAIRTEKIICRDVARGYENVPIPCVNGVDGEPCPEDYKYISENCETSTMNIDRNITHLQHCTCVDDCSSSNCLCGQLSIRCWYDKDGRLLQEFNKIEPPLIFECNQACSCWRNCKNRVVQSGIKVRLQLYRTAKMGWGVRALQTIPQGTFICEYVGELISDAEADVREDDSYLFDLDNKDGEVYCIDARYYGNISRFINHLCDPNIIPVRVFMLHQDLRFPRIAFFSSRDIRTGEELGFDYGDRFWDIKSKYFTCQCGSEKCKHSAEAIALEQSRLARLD
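Chemiluminescent proximity detection of H3K9 monomethylation, read after 10 min bead incubation in the dark. Reaction: 20 nM G9a, 500 nM biotin-H3K9 peptide, 20 uM SAM cofactor, 2 h, room temperature, following 15 min enzyme-compound preincubation.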
Starred values were filed as active, the others as inactive; ? = inconclusive; / = no result given; ! = a repeat was not active; [ ] = remark or other dose. Sampled rows, rich in hits. Any-hit rate of the full collection: about 11%. Unless noted, calls come from the whole dose curve; as a rule, active = well fitted curve in the direction sought with a large enough effect; inconclusive = small, poorly fitted or top-dose-only effect, or another doubt; inactive = no such curve, though single readings can be large; an effect the other way counts as inactive or inconclusive. Unless noted, % is set by controls: 0 for no effect and ±100 for the full control effect.

SMILES	Tau fibril ThT	Tau FP inhib	Sfp inh	Tau fluor cs	Coupling enz	G9a block
Cc1c(Cl)cccc1NC(=O)CC(Cc1ccccc1)C(=O)O (stereo not drawn)	/	/	21.1%	/	6.9	23.6%
CSCCOC(=O)COc1ccc(/C=N/NC(=O)c2nn(C)cc2Cl)cc1	?	?	4.0%	-18.6%	3.1	39.8µM*
COc1ccc(O)c(/C=N/N2CCCCC2)c1	/	/	7.6%	/	-3.4	50.1µM*
Cc1ccc(-c2cc(-c3ccc(F)cc3)c(C#N)c(N)n2)o1	?	2.6%	?	-1.8%	-1.9	8.91µM*
COc1ccc(CNC(=O)c2cnc3sc(N4CCC(C)CC4)nn3c2=O)c(OC)c1	3.2%	3.7%	/	-2.7%	/	6.8%[59 µM]
Cc1ccc(NC(=O)CCCc2nnc3n(C)c(=O)c4sccc4n23)cc1C	-1.0%	7.5%	/	-6.9%	/	18.4%[59 µM]
COc1ccc(Nc2cc(C(=O)NCCc3ccccc3)c3ccccc3n2)cc1OC	-3.9%	3.3%	/	?	/	0.5%[59 µM]
Cc1cc(=O)n2[nH]c(-c3ccco3)nc2n1	-5.5%	0.2%	-14.5%	0.3%	-1.0	-17.3%[59 µM]
O=C(NC(NNc1ccc([N+](=O)[O-])cc1)(C(F)(F)F)C(F)(F)F)c1ccc(Cl)cc1	?	-11.0%	-10.5%	?	-2.8	39.8µM*
COc1ccccc1NS(=O)(=O)c1cc(NC(=O)C(C)(C)C)ccc1N1CCOCC1	/	/	/	/	/	7.0%[0.501 µM]
O=C(N/N=C/c1cc(Cl)cc([N+](=O)[O-])c1O)c1ccccc1NS(=O)(=O)c1cccs1	11.2µM*	9.3%	8.1%	-27.8%	11.8	/
Cc1nnsc1C(=O)NNS(=O)(=O)c1cc(C(F)(F)F)cc(C(F)(F)F)c1	-9.0%	-3.6%	6.3%	-13.6%	7.9	3.6%
COc1ccccc1C(=O)NNC(=S)NC(=O)c1sc2ccccc2c1Cl	7.08µM*	11.3%	12.8%	-20.9%	4.9	13.6%[59 µM]
CCn1c(CNC(=O)C23CC4CC(CC(C4)C2)C3)nnc1SCC(=O)Nc1ccc(F)cc1	0.1%	-6.2%	/	-21.7%	/	-2.4%[59 µM]
COc1ccc(/C=C/C(=O)N/C(=C\c2ccco2)C(=O)NCCc2nc3ccccc3[nH]2)cc1	?	3.4%	?	-10.0%	0.2	44.7µM*
Cc1[nH]c2ccccc2c1C(=O)CSc1n[nH]c(N)n1	-0.7%	-7.9%	15.5%	2.0%	-1.7	6.2%
Cc1nc(CNC(=O)CC2C(=O)NCCN2Cc2ccc(F)cc2)cs1 (stereo not drawn)	/	/	3.7%	/	/	50.1µM*
N#CC1=C(N)N(c2ccc(Cl)cc2)C2=C(C(=O)CCC2)C1c1cc(CN2CCOCC2)cs1 (stereo not drawn)	-8.8%	-3.7%	/	-18.7%	/	-18.9%[59 µM]
COc1ccc(C2C(C(=O)c3ccc(C)o3)=C(O)C(=O)N2c2cc(C)on2)cc1OC (stereo not drawn)	-10.4%	0.5%	-9.7%	-5.1%	-0.2	?
COc1cc(NC(=O)Nc2ccc3c(c2)OCO3)cc(OC)c1OC	-5.0%	4.0%	7.1%	-17.5%	4.0	?
COc1ccc(CNc2ncnc3ccc(-c4ccc(N(C)C)cc4)cc23)c(OC)c1	/	/	?	/	-22.5	-1.1%[0.501 µM]
COCC(=O)NCCSc1c(C)[nH]c2ccccc12	1.9%	2.1%	-4.8%	4.8%	-1.3	-7.8%[59 µM]
Fc1ccccc1/C=N/N1CCN(Cc2ccccc2Cl)CC1	/	/	?	/	1.6	22.0%[0.501 µM]
COc1cccc(NC(=O)c2cc3cccc(OC)c3o/c2=N\O)c1	/	/	0.9%	/	4.7	?
COc1cccc(CNC(=O)CS(=O)(=O)Cc2nc(-c3ccc(C)cc3)oc2C)c1OC	/	/	2.8%	/	2.0	-35.3%
SMILES	Tau fibril ThT	Tau FP inhib	Sfp inh	Tau fluor cs	Coupling enz	G9a block
O=C(/C=C/c1ccc(O)c(O)c1)OC(Cc1ccc(O)c(O)c1)C(=O)O (stereo not drawn)	-14.6%	-8.4%	79.4µM*!	?	-9.5	3.55µM*
Cc1cc2nc(/N=C(\N)NC(=O)N3c4ccccc4Sc4ccccc43)nc(C)c2cc1C	?	1.3%	6.9%	-14.6%	-2.9	50.1µM*
Cc1c(N=Nc2c(-c3ccc([N+](=O)[O-])cc3)[nH]n(C(N)=S)c2=O)cccc1[N+](=O)[O-]	8.91µM*	?	-5.6%	?	1.7	50.1µM*
CCCCCCCCCCCCCCOS(=O)(=O)O	/	/	14.3%	/	9.9	/
S=c1[nH]nc(-c2ccc(Br)cc2)n1Cc1ccco1	-19.5%	-2.3%	-13.5%	-16.5%	-0.3	0.398µM*
O=C1OC(c2ccc3c(c2)OCO3)=N/C1=C\c1ccc(C(=O)O)cc1	/	/	7.6%	/	-0.9	39.8µM*
COc1ccccc1CNC(=O)C1CCCN(C(=O)c2cnn(-c3ccc(F)cc3)c2-n2cccc2)C1 (stereo not drawn)	-0.4%	0.7%	/	-3.9%	/	?
Cc1ccccc1-c1cc(C(=O)O)n(CC2CC(c3cccnc3)=NO2)n1 (stereo not drawn)	/	/	/	/	/	-5.3%[0.501 µM]
COc1ccc(S(=O)(=O)N2CCCCCC2)cc1NC(=O)CCCOc1ccccc1	/	/	/	/	/	-9.8%[12.7 µM]
CC1Cc2ccccc2N1C(=O)c1cccnc1 (stereo not drawn)	-6.6%	0.5%	-5.1%	2.9%	-6.6	50.1µM*
CCc1cccc(CC)c1NC(=S)NCCc1c(C)[nH]c2ccc(C)cc12	-12.2%	3.5%	5.1%	?	1.7	39.8µM*
CCCN1CCC(NC(=S)Nc2cccc(Cl)c2Cl)CC1	2.6%	8.0%	19.3%	0.7%	-1.3	?
Cc1cc(C)cc(NC(=O)Nc2ccc(-n3ccc(C(F)(F)F)n3)cc2)c1	3.1%	17.8µM*	6.8%	?	-3.5	0.5%[59 µM]
Cc1cc(Nc2ccccc2)nc(NCc2ccccc2)n1	-10.2%	?	25.1µM*	17.8µM*[quencher]	0.9	2.8%[59 µM]
S=c1nc[nH]c2c1ncn2C1CCCC1	-5.7%	0.6%	11.2µM*	2.4%	-5.5	?
COc1ccc(-n2nc([N+](=O)[O-])c(=NCCC3=CCCCC3)n2O)cc1	7.94µM*	15.0%	-5.7%	?	-0.2	31.6µM*
CCN(c1ccccc1)S(=O)(=O)c1ccc2[nH]cc(C(=O)NCCOC)c(=O)c2c1	8.4%	?	1.8%	-15.2%	0.4	12.6%[12.7 µM]
CC(C)Nc1nc(Cl)nc(NN(C)c2nc(N(C)C)nc(N(C)C)n2)n1	-7.5%	1.4%	-11.5%	-12.8%	0.4	-4.6%[59 µM]
CCOc1ccc(NC(=O)C2CCN(c3nnc(-n4c(C)ccc4C)s3)CC2)cc1	10.1%	-6.6%	/	-0.1%	/	6.7%[59 µM]
COc1cc(CNc2ccc(N3CCOCC3)cc2)ccc1OCC(=O)NC(C)(C)C	/	/	-8.5%	/	1.0	/
O=C(CSc1nccc(=O)[nH]1)Nc1ccc(Oc2ccccc2)cc1	/	/	-3.4%	/	6.7	?

Source: PubChem
